High-throughput results (PubChem)
Rows were chosen to be rich in hits. Some 19% of all compounds tested hit in one or more screens of this group.
HT1080 IDH1KD tx: HT-1080 IDH1 knockdown cell toxicity (counter line); HT-1080 IDH1 knockdown viability, ATP luminescence, 48 h; Potency, µM (titrated, usually from 46.1 µM), inactives show at the top dose activity, negative = toxicity, actives largely listed as cytotoxic; hit rate 2% among 360,000;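 further: 0% = DMSO wells and -100% = cell-free medium wells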
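Luminescent ATP read-out (CellTiter-Glo, 10 min at room temperature) after 48 h compound exposure at 37 °C gave viability of IDH1-knockdown HT-1080 cells. Activity was normalised to DMSO and cell-free wells, then fitted as concentration-response curves.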
DT40 TDP1 CPT: DT40-hTDP1 cell growth loss with CPT; chicken DT40 Tdp1-/-;hTDP1 cells + 20 nM CPT, ATP luminescence, 48 h; Potency, µM (titrated, usually from 46.2 µM), for the others: top-dose activity change, negative = growth inhibition, actives largely listed as inhibitors; hit rate 12% among 420,000; AID 686979; further: nearly all actives have a fitted effect of over 55% in size
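Cell growth measured by CellTiter-Glo luminescence after a minimum 48 h, 37 C compound exposure with 20 nM CPT in Tdp1-knockout DT40 cells stably expressing hTDP1, seeded 400/well; qHTS titration format.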
KB-3-1 tox: KB-3-1 parental cell cytotoxicity; hit rate 1.4% among 400,000; KB-3-1 viability, CellTiter-Glo ATP luminescence, 72 h; Potency, µM (doses to about 46.1 µM), hits mostly cytotoxic; AID 1347075; further: nearly all actives have a fitted effect of over 60% in size
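Multi-concentration cytotoxicity screen in KB-3-1 cells grown in DMEM lacking phenol red with 10% FBS. After 72 h at 37 °C with compound, ATP-dependent luminescence was recorded.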
HT1080-NT tox: kills 2HG-producing HT-1080-NT fibrosarcoma cells | HT-1080-NT fibrosarcoma viability, CellTiter-Glo ATP luminescence, 48 h | Potency, µM (titrated, usually from 46.1 µM), for inactives: at the highest dose activity, negative = less viability, usual class: cytotoxic | hit rate 1.6% among 360,000 | AID 686970;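 further: NT is the 2HG producing partner of a matched IDH1 knockdown line; 0% = DMSO-treated cells and -100% = media-only wells without cells; nearly all actives have a fitted effect of over 55% in size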
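HT-1080-NT; 750 cells/well; 5% FBS RPMI; 48 h compound, 37 degrees C; CellTiter-Glo luminescence; curve fitting and curve-class assignment.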
KB-V1 cytotox: kills drug-selected multidrug resistant KB-V1 cells; hit rate 3.4% among 400,000; KB-V1 MDR cells viability, CellTiter-Glo, 72 h; Potency, µM (doses to about 46.1 µM), most hits filed as cytotoxic; AID 1347076; further: nearly all actives have a fitted effect of over 60% in size
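Compound-treated KB-V1 multidrug-resistant cells, 72 h, 37 degrees C; viability by CellTiter-Glo. Fitted qHTS curves give the values.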
TDP1 cell noCPT: qHTS for Inhibitors of human tyrosyl-DNA phosphodiesterase 1 (TDP1): qHTS in cells in absence of CPT. DT40 Tdp1-/- hTDP1 cells, no CPT, ATP luminescence, 48 h. hit rate 15% among 420,000. Potency, µM (series often up to 46.2 µM), for the others: top-dose activity change, negative = growth inhibition, hits mostly inhibitors. AID 686978, 2013; further: nearly all actives have a fitted effect of over 55% in size
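No-CPT arm: Tdp1-/-;hTDP1 DT40 cells (400/well) plus compounds, incubated ≥48 hr at 37 °C. Readout CellTiter-Glo luminescence.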
* = called active by the depositor. The call rests on the fitted dose curve; in most records, active means well fitted curve in the direction sought with a large enough effect; inconclusive means small, poorly fitted or top-dose-only effect, or another doubt; inactive means no such curve, though single readings can be large; an effect the other way counts as inactive or inconclusive. Unless noted, on the % scale 0 is the no-effect control and ±100 the full control effect; potency means the concentration at half of the fitted maximal effect.

`C/C(=N\NC(=O)CSCc1ccccc1Cl)c1cc(O)ccc1O` gave HT1080 IDH1KD tx -17.5%, DT40 TDP1 CPT 6.51µM*, KB-3-1 tox inactive, HT1080-NT tox -17.4%, KB-V1 cytotox inactive and TDP1 cell noCPT 5.17µM*.
O=C(Nc1ccc(-c2nc3cc(NC(=O)c4ccccc4F)ccc3o2)cc1)c1ccccc1F was read as DT40 TDP1 CPT 14.6µM*, KB-3-1 tox inactive, KB-V1 cytotox inconclusive and TDP1 cell noCPT 13µM*.
CCC1=NN(C(=O)CCc2ccccc2)C(O)(C(F)(F)F)C1 (centres undefined) was read as HT1080 IDH1KD tx inconclusive, DT40 TDP1 CPT 1.1%, KB-3-1 tox inactive, HT1080-NT tox -3.0%, KB-V1 cytotox inactive and TDP1 cell noCPT -15.8%.
For O=C(NCCc1csc(-c2ccc(F)cc2)n1)c1ccco1 the results were DT40 TDP1 CPT inconclusive, KB-3-1 tox inactive, KB-V1 cytotox inactive and TDP1 cell noCPT -26.1%.
COc1ccc2c(ccc[n+]2CC(=O)c2ccc(C)cc2)c1 was read as HT1080 IDH1KD tx -25.8%, DT40 TDP1 CPT inconclusive, KB-3-1 tox inconclusive, HT1080-NT tox 0.5%, KB-V1 cytotox inactive and TDP1 cell noCPT 14.6µM*.
`OCCCCNCc1ccc(OCc2ccc(Cl)cc2)cc1` gave HT1080 IDH1KD tx inconclusive, DT40 TDP1 CPT inconclusive, KB-3-1 tox inactive, HT1080-NT tox inconclusive, KB-V1 cytotox inactive and TDP1 cell noCPT inconclusive.
Cc1ccc(Cn2cc(S(=O)(=O)c3ccccc3)c(=O)c3cc(F)c(N4CCOCC4)cc32)cc1 was read as DT40 TDP1 CPT inconclusive, KB-3-1 tox inactive, KB-V1 cytotox inactive and TDP1 cell noCPT inconclusive.
`Cc1cnccc1CN(C)Cc1nc(Cc2ccccc2Cl)no1` gave HT1080 IDH1KD tx -28.7%, DT40 TDP1 CPT 18.4µM*, KB-3-1 tox 20.6µM*, HT1080-NT tox inconclusive, KB-V1 cytotox 9.2µM* and TDP1 cell noCPT 14.6µM*.
Screening C=CCn1c(SCC(=O)Nc2cc(C)on2)nc2sc3c(c2c1=O)CCCC3 returned HT1080 IDH1KD tx 16.3%, DT40 TDP1 CPT 23.1µM*, KB-3-1 tox inactive, HT1080-NT tox 15.4%, KB-V1 cytotox inactive and TDP1 cell noCPT 9.2µM*.
Screening Nc1c(C(=O)Nc2ccc(Br)cc2)sc2nc(-c3ccco3)ccc12 returned HT1080 IDH1KD tx -23.3%, DT40 TDP1 CPT inconclusive, KB-3-1 tox inactive, HT1080-NT tox -25.0%, KB-V1 cytotox 5.17µM* and TDP1 cell noCPT 14.6µM*.
CC1CCCC(C)N1C(=O)COC(=O)c1cccnc1Cl (centres undefined) was read as HT1080 IDH1KD tx 2.8%, DT40 TDP1 CPT 14.9%, KB-3-1 tox inactive, HT1080-NT tox 2.3%, KB-V1 cytotox inactive and TDP1 cell noCPT 3.2%.
Clc1ccc(CSc2nc3ncccc3[nH]2)cc1 was read as DT40 TDP1 CPT inconclusive, KB-3-1 tox inactive, KB-V1 cytotox inactive and TDP1 cell noCPT inconclusive.
For Cc1ccc(S(=O)(=O)N2CCN(S(=O)(=O)c3ccccc3)C2)cc1 the results were HT1080 IDH1KD tx -3.2%, DT40 TDP1 CPT -28.7%, KB-3-1 tox inactive, HT1080-NT tox 1.2%, KB-V1 cytotox inconclusive and TDP1 cell noCPT -4.9%.
CC(OC(=O)[C@@H](NS(=O)(=O)c1ccccc1)C(C)C)C(=O)c1c(N)n(C)c(=O)n(C)c1=O (some centres undefined) was read as HT1080 IDH1KD tx 3.5%, DT40 TDP1 CPT -8.6%, KB-3-1 tox inactive, HT1080-NT tox 12.5%, KB-V1 cytotox inactive and TDP1 cell noCPT -18.5%.
